From PubChem BioAssay
A1 inh – A1 inhibition; MEF A1-2A-BIM cells, caspase-Glo luminescence, 3 h; percent of clofoctol signal, DMSO as zero; caspase activation, % (concentration not given with the values); hit rate 0.51% among 21,000;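 active = most replicate scores above 10, or exactly half above 10 with mean activity above 10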;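 note: effector caspase 3 and 7 activity cleaving a DEVD luciferin substrate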
BJeLR viability – compounds reducing viability of BJeLR cells; hit rate 0.64% among 30,000; AID 2275; viability loss activity score, % (test concentration not listed); BJeLR fibroblasts viability, CellTiterGlo ATP luminescence, 48 h; HRASV12, hTERT and SV40 LT/ST transformed; in the data active = viability loss activity score above about 50%;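 note: higher score means fewer live cells and less ATP luminescence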
An asterisk follows results filed as active; x = no result shown. Rows were chosen to be rich in hits. Some 0.89% of all compounds tested hit in one or more screens of this group.

SMILES | A1 inh | BJeLR viability
COC[C@H]([C@@H](O)[C@@H](O)C(=O)NCC[C@@H](C)c1nc(/C=C/C[C@H]2OC3(C[C@H](O)[C@H]2C)OC([C@@H](C[C@@H](O)[C@@H](C)[C@@H](O)[C@@H](C)/C=C(C)/C(C)=C/C=C/C(C)=C\C#N)OC)[C@@H](OP(=O)(O)O)C3(C)C)co1)N(C)C (stereo partly specified) | -3 | 69*
CC(C)(C)c1cc(C=C(C#N)C#N)cc(Br)c1O | -1 | 8
C/C=C\C(=O)O[C@@H]1C[C@H]2O[C@@H]3C=C(C)C(=O)C[C@]3(C)[C@]1(C)[C@]21CO1 | 11* | 101*
COc1cc[n+](OC(=O)N2CCCCC2)c(C)c1 | 0 | 4
c1ccc2c(c1)cc1ccc3cccc4ccc2c1c34 | 1 | -4
CSc1nc(-c2ccc(Cl)cc2)nn1C(=O)N(C)C | -1 | -2
Brc1cccc(CN2CCN(Cc3cccc(Br)c3)CC2)c1 | 0 | 9
O=C(O)c1[nH]c2ccc(Cl)cc2c1CC(=O)N1CCC2(CC1)OCCO2 | x | 2
CO[C@H]1[C@H](O)[C@H](O[C@H]2CC[C@]3(C)C4CC[C@]5(C)C(C6=CC(=O)OC6)CC[C@]5(O)C4CC[C@@H]3C2)O[C@@H](C)[C@@H]1O (stereo partly specified) | 1 | 111*
CN1Cc2c(ccc3c2OCO3)C2C(O)Cc3cc4c(cc3C21)OCO4 (stereo unspecified) | 2 | 72*
O=C(O)CP(=S)(c1ccccc1)c1ccccc1 | 1 | 6
CC1=CC2OC3[C@H](O)C[C@@](C)([C@]34CO4)[C@@]2(CO)[C@H](O)C1=O (stereo partly specified) | 3 | 74*
CC(=O)OC1CCC2(C)C(=CCC3C4CCC(=O)C4(C)CCC32)C1 (stereo unspecified) | -1 | -1
CCC(C)N=Cc1c(O)[nH]c(=O)[nH]c1=O (stereo unspecified) | 0 | -2
COc1ccc(CC2C(=O)OCC2Cc2ccc3c(c2)OCO3)cc1OC (stereo unspecified) | 0 | -4
CC[C@@]1(O)C(=O)OCc2c1cc1n(c2=O)-c2cc3ccccc3nc2C1 | 0 | 121*
O=C(c1cnn(-c2ccccc2)c1-n1cccc1)N1CCC2(CC1)OCCO2 | 0 | -2
CCc1ccc(CN2CCN(Cc3ccc(CC)cc3)CC2)cc1 | 0 | 4
C[C@H]1O[C@@H](O[C@H]2[C@@H](O)C[C@H](O[C@H]3[C@@H](O)C[C@H](O[C@H]4CC[C@@]5(C)[C@H](CC[C@@H]6[C@@H]5CC[C@]5(C)[C@@H](C7=CC(=O)OC7)CC[C@]65O)C4)O[C@@H]3C)O[C@@H]2C)C[C@H](O)[C@@H]1O | 0 | 134*
CCC(C)(O)C(=O)O[C@H]1C(=O)O[C@@H]2C[C@H]3C(C)=CC(=O)[C@@H](O)[C@]3(C)[C@H]3[C@@]4(O)OC[C@]32[C@@H]1[C@@H](C)[C@H]4O (stereo partly specified) | 9 | 114*
CC[C@@]12CCCN3CC[C@]4(c5cccc(OC)c5N(C(C)=O)[C@@H]4CC1)[C@H]32 | 0 | 3
Cn1c(CCN)nc2ccccc21 | 2 | 3
CCCc1nc(-c2ccccn2)nc(OC(=O)N(C)C)c1Cc1c(F)cccc1Cl | 0 | -4
CC[C@@]1(O)C(=O)OCc2c1cc1n(c2=O)Cc2cc3c(O)cccc3nc2-1 | 1 | 107*
Cc1ccc(-c2nc(Cn3cc(C=C4C(=O)N(C)C(=O)N(C)C4=O)c4ccccc43)no2)cc1 | x | -2
